Assays:
Experiment in all cases: log2 ratio of Biotin-Ahx-Ub-VS probe labelling (fragment/DMSO); higher = less target engagement (more negative = stronger competition), active = hit call of the paper (q ≤ 0.05, log2 ratio ≤ -1)
Settings in all cases: compound concentration: 200 uM; treatment time: 3 h
USP34 = USP34 (UniProt Q70CQ2)
Summary of the method: (§1)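 Global-median-normalised Spectronaut label-free quantities were compared by unpaired t-test, and values are average log2 ratios of fragment over vehicle. Only proteins with ≥2 unique peptides were used. HEK293T lysate (495 µg per sample) was treated in triplicate with fragment at 200 µM or vehicle for 3 h and then with Biotin-Ahx-Ub-VS at 0.5 µM final for 1 h. Labelled DUBs were then NeutrAvidin-enriched, digested with LysC and trypsin, and run by diaPASEF LC-MS/MS.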

USP36 = target: T1, USP36 (UniProt Q9P275)
T1 sequence (whole entry): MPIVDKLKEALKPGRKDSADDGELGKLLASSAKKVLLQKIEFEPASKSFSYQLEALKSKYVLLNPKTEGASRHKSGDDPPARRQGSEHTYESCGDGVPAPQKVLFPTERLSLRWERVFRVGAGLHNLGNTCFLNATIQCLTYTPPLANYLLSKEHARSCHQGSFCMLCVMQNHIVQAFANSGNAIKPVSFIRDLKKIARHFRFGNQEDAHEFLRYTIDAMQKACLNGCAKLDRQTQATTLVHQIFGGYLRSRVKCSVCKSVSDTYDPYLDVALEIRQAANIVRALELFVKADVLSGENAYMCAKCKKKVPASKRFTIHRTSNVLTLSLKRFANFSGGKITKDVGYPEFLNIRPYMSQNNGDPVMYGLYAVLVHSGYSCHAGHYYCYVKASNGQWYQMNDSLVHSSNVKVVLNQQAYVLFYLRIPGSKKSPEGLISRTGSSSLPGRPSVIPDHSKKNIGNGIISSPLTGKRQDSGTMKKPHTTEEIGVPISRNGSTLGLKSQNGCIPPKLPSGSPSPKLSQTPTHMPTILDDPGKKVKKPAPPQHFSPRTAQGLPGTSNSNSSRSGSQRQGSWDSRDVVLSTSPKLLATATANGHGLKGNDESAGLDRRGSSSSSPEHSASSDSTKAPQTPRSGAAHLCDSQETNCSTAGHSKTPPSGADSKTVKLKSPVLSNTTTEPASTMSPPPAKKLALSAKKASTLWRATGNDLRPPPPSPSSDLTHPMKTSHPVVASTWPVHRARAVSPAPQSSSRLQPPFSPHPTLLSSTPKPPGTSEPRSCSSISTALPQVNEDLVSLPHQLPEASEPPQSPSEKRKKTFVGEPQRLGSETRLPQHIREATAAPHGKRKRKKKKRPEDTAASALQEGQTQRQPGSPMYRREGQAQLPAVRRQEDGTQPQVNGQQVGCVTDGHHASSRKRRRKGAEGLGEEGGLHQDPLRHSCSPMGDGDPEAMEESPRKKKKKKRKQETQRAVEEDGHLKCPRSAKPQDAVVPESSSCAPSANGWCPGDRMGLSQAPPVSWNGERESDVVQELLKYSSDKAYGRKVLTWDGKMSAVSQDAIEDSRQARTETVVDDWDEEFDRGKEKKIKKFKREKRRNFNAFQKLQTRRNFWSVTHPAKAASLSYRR
Summary of the method: as §1

USP38 = target: T2, USP38 (UniProt Q8NB14)
T2 sequence (whole entry): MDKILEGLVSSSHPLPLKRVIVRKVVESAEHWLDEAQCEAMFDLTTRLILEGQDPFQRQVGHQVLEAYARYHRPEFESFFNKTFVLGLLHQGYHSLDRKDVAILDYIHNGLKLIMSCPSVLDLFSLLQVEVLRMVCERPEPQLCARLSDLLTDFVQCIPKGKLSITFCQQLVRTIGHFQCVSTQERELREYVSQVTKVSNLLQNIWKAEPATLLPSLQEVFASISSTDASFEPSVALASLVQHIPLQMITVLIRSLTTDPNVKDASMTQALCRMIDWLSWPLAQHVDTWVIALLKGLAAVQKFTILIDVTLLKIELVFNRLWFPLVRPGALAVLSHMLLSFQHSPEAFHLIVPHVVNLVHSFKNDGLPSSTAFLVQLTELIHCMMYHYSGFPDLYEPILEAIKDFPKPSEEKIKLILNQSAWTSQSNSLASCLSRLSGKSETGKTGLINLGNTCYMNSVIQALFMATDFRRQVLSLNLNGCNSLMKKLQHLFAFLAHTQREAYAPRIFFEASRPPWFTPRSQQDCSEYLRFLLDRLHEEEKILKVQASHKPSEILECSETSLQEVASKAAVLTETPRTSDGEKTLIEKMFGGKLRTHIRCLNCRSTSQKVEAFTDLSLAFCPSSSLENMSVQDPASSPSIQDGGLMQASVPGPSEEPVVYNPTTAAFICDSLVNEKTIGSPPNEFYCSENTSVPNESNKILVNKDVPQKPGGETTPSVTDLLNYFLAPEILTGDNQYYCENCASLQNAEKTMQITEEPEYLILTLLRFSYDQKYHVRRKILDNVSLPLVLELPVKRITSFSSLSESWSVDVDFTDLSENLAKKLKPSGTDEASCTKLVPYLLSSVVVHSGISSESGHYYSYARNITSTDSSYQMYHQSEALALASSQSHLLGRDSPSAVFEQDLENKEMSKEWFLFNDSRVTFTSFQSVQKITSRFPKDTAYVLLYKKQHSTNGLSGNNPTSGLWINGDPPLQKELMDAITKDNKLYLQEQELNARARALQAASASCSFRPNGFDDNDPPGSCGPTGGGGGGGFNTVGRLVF
Summary of the method: as §1

USP39 = target: T3, USP39 (UniProt Q53GS9)
T3 sequence (whole entry): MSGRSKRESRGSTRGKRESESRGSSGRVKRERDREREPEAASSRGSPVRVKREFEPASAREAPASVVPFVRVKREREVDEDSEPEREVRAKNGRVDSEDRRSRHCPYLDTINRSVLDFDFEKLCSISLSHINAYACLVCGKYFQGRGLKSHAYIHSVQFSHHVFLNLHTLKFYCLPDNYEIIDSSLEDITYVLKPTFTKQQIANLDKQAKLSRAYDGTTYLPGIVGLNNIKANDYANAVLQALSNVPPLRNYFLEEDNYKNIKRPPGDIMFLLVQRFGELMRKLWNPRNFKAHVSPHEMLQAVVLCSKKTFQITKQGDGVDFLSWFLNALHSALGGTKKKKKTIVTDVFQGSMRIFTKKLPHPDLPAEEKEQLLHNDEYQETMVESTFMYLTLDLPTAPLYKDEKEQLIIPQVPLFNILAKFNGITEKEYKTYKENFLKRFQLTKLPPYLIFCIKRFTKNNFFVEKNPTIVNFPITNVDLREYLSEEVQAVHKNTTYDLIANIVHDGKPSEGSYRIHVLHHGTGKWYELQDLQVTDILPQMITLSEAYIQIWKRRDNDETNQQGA
Summary of the method: as §1

USP4 = target: T4, USP4 (UniProt Q13107)
T4 sequence (whole entry): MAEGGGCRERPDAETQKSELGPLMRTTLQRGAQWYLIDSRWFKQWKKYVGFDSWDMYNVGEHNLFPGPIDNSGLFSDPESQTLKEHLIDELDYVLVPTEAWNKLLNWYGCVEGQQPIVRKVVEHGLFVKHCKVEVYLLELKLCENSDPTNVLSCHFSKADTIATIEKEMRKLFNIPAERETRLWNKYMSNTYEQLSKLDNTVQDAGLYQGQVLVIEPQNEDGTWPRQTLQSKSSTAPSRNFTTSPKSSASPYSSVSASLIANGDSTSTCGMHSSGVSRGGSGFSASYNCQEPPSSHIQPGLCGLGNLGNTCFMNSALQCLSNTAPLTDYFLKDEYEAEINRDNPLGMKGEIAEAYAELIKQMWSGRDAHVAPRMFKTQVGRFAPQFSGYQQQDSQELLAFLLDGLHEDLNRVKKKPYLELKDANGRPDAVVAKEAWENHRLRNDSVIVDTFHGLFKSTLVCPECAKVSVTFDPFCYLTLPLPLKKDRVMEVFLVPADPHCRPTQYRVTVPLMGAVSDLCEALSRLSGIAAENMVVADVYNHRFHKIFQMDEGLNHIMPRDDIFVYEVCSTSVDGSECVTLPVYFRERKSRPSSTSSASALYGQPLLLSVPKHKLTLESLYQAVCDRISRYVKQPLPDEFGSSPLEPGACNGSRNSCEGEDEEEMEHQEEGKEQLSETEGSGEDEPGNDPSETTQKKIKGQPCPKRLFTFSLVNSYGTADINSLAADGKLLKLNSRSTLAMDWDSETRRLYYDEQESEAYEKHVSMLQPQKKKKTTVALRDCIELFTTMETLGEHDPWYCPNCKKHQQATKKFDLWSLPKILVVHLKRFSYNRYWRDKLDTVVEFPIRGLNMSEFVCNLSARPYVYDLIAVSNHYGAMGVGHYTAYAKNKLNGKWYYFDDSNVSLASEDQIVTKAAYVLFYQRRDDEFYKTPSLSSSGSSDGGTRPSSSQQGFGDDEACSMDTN
Summary of the method: as §1

Measured: log2 ratio of Biotin-Ahx-Ub-VS probe labelling

Chain of USP34 (Q70CQ2 whole entry, the tested form may be a part): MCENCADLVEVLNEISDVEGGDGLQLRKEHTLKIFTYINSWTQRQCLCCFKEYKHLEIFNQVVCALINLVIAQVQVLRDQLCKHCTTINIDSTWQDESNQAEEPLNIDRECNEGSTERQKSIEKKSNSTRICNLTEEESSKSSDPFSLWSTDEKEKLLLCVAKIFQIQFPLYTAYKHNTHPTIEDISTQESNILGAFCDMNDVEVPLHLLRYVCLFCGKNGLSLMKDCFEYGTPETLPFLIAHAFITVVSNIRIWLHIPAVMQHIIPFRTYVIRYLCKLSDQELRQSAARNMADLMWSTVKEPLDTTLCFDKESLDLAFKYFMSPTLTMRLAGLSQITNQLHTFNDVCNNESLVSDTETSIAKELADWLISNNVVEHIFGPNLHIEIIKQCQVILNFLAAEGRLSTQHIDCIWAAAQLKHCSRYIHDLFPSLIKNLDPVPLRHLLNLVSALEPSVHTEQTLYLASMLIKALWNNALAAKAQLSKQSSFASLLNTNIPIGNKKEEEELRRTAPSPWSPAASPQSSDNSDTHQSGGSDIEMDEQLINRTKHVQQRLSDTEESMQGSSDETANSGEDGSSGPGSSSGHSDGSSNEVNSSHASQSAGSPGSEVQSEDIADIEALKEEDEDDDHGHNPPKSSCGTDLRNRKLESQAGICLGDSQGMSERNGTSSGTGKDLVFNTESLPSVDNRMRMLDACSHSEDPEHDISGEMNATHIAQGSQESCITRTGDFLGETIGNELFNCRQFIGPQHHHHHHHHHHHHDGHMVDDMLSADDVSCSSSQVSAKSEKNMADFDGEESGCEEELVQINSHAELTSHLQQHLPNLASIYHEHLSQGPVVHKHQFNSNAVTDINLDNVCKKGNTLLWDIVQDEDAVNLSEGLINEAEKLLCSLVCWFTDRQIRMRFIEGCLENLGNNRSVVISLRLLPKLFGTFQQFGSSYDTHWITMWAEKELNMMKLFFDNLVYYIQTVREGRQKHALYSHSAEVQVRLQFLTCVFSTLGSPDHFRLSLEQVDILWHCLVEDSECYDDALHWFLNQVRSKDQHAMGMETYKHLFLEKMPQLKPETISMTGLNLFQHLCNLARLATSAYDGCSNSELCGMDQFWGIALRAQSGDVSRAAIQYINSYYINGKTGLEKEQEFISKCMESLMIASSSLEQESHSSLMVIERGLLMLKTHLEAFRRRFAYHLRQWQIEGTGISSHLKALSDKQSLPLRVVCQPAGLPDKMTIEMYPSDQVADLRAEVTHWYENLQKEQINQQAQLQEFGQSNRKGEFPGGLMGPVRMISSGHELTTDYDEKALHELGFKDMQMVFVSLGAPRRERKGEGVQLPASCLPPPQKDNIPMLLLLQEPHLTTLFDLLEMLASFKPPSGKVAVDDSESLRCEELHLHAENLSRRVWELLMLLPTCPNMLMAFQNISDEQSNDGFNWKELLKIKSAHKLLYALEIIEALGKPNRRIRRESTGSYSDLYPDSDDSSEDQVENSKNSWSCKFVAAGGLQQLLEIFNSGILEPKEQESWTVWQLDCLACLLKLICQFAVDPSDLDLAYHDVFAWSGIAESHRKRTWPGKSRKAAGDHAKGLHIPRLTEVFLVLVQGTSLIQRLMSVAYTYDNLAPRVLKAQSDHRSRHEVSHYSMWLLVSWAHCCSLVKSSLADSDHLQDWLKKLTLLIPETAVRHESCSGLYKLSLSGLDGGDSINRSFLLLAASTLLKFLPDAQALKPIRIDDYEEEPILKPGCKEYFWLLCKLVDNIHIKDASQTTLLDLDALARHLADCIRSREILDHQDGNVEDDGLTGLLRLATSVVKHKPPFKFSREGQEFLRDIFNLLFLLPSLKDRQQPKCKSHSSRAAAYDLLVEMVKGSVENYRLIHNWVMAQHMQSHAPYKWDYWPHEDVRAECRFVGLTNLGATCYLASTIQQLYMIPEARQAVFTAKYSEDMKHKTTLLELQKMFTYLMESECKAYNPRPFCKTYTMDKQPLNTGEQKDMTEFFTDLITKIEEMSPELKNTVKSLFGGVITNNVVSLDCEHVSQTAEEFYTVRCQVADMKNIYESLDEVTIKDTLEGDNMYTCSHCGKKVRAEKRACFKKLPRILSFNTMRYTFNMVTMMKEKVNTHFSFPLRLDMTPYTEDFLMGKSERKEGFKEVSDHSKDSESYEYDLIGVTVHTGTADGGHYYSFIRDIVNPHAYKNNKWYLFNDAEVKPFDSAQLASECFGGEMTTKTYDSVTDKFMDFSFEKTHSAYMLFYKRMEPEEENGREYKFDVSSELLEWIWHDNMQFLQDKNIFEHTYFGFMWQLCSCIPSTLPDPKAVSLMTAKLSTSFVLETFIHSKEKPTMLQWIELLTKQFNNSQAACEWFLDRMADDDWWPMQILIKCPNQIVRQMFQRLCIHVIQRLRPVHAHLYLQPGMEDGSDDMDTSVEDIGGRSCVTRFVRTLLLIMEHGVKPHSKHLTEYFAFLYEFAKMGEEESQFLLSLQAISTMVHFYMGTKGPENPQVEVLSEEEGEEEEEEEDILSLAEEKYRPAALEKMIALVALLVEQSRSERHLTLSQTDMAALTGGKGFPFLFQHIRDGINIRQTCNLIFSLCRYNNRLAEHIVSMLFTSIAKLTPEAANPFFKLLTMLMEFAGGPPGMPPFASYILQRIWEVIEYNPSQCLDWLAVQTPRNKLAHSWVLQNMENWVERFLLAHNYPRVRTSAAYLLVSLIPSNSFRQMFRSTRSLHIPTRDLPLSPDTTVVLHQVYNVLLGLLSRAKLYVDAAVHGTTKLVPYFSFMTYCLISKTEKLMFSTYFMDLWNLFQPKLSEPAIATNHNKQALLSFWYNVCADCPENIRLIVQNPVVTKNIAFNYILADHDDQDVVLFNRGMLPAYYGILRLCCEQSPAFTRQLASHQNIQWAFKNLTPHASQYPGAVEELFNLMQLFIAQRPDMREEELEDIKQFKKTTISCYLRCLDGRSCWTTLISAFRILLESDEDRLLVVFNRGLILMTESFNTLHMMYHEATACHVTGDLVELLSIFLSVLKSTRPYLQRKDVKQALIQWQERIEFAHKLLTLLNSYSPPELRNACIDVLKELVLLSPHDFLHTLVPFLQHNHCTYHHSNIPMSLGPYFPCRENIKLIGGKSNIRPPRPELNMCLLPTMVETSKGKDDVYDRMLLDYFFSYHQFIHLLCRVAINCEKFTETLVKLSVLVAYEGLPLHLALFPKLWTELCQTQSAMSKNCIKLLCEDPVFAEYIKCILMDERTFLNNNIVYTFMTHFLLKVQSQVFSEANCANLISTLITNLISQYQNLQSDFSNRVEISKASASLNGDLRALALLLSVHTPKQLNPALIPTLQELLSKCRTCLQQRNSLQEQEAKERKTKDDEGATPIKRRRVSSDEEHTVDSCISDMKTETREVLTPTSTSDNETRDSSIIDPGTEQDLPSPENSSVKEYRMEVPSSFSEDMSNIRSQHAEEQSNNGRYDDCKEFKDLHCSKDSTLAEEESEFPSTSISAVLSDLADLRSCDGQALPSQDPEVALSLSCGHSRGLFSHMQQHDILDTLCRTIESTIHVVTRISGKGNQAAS

CCC1c2ccsc2CCN1C(=O)CCl (stereo not given)
inactive: USP34 -0.381 | USP36 -0.0771 | USP38 -0.204 | USP39 0.162 | USP4 -0.497

From the supplement of paper PMC11732987, “Enantioselective OTUD7B fragment discovery through chemoproteomics screening and high-throughput optimisation” (Communications Chemistry, 2025)
